Calls of active or inactive are those of the source. How the source made its calls: active means hit-call score of the fitted dose curve at least 0.9, where 1 is the maximum; inactive means score below 0.9.
Columns and labels:
[1] = read-out: Thrombomodulin, THBD (gene 7056); assay: BSK_CASM3C_Thrombomodulin: BioMAP Diversity Plus: CASM3C Assay for Thrombomodulin Biomarker Activity (AID 2283051); conditions: primary human coronary artery smooth muscle cells; actives raise or lower the signal;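 further: thrombomodulin protein level measured by ELISA 24 h after dosing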
[2] = read-out: Tissue Factor, F3 (gene 2152); assay: BSK_CASM3C_TissueFactor: BioMAP Diversity Plus: CASM3C Assay for Tissue Factor Biomarker Activity (AID 2283052); conditions: primary human coronary artery smooth muscle cells; actives raise or lower the signal;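 further: cell surface tissue factor protein level read by ELISA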
[3] = read-out: Urokinase-type plasminogen activator receptor (uPAR), PLAUR (gene 5329); assay: BSK_CASM3C_uPAR: BioMAP Diversity Plus: CASM3C Assay for Urokinase-type plasminogen activator receptor (uPAR) Biomarker Activity (AID 2283054); conditions: primary human coronary artery smooth muscle cells; actives raise or lower the signal;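 further: cell-surface uPAR protein level quantified by ELISA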
[4] = read-out: Vascular cell adhesion molecule 1 (VCAM1), VCAM1 (gene 7412); assay: BSK_CASM3C_VCAM1: BioMAP Diversity Plus: CASM3C Assay for Vascular cell adhesion molecule 1 (VCAM1) Biomarker Activity (AID 2283055); conditions: primary human coronary artery smooth muscle cells; actives raise or lower the signal;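 further: VCAM-1 protein level quantified by ELISA on the cells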
[5] = read-out: Collagen III, COL3A1 (gene 1281); assay: BSK_hDFCGF_CollagenIII: BioMAP Diversity Plus: hDFCGF Assay for Collagen III Biomarker Activity (AID 2283056); conditions: primary human foreskin fibroblasts; actives raise or lower the signal
Summary of the method: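 hDFCGF primary human dermal fibroblasts; 24 h chemical exposure; collagen III by ELISA; bidirectional curve fit vs DMSO baseline (gain or loss of signal).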

[6] = read-out: Epidermal growth factor receptor (EGFR), EGFR (gene 1956); assay: BSK_hDFCGF_EGFR: BioMAP Diversity Plus: hDFCGF Assay for Epidermal growth factor receptor (EGFR) Biomarker Activity (AID 2283057); conditions: primary human foreskin fibroblasts; actives raise or lower the signal
Summary of the method: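 hDFCGF system, primary human foreskin fibroblasts; compound 24 h; EGFR measured by ELISA; DMSO = negative control/baseline; bidirectional fitting.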

[7] = read-out: Interleukin-8 (IL8), CXCL8 (gene 3576); assay: BSK_hDFCGF_IL8: BioMAP Diversity Plus: hDFCGF Assay for Interleukin-8 (IL8) Biomarker Activity (AID 2283058); conditions: primary human foreskin fibroblasts; actives raise or lower the signal
Summary of the method: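 ELISA read-out of IL-8 from primary human foreskin fibroblast cultures taken 24 h after dosing; values are bidirectional fits relative to DMSO vehicle.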

[8] = BSK_hDFCGF_Proliferation: Cell Proliferation Assessment in the BioMAP Diversity Plus: hDFCGF Assay (AID 2283059); conditions: primary human foreskin fibroblasts;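 further: curves fitted for both rise and fall of signal versus DMSO baseline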
Summary of the method: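 Steps: dose primary human dermal fibroblasts (foreskin); […] fix in 10% TCA; stain with 0.1% SRB; read 560 nm; fit gain or loss of signal against DMSO.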

[9] = read-out: Macrophage colony-stimulating factor (MCSF), CSF1 (gene 1435); assay: BSK_hDFCGF_MCSF: BioMAP Diversity Plus: hDFCGF Assay for Macrophage colony-stimulating factor (MCSF) Biomarker Activity (AID 2283060); conditions: primary human foreskin fibroblasts; actives raise or lower the signal
Summary of the method: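 ELISA read-out of M-CSF in human dermal foreskin fibroblast cultures, 24 h after chemical dosing; gain or loss of signal fitted bidirectionally relative to DMSO baseline.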

[10] = read-out: Interferon-gamma inducible Protein 10 (IP10), CXCL10 (gene 3627); assay: BSK_hDFCGF_IP10: BioMAP Diversity Plus: hDFCGF Assay for Interferon-gamma inducible Protein 10 (IP10) Biomarker Activity (AID 2283053); conditions: primary human foreskin fibroblasts; actives raise or lower the signal
Summary of the method: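 Primary foreskin fibroblasts, human; 24 h compound exposure; IP-10 by ELISA; bidirectional fit vs DMSO.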

Measured: AC50

CC(C)N1C(=O)N(c2ccccc2)CSC1=NC(C)(C)C
active: [1] 27.3 µM | [5] 26.7 µM | [8] 32 µM
not listed: [10]
inactive: all other assays above

Cc1cnc(C2=NC(C)(C(C)C)C(=O)N2)c(C(=O)O)c1 (stereo unspecified)
inactive: all assays above

COP(=S)(OC)SCn1nnc2ccccc2c1=O
active: [8] 26.2 µM
inactive: all other assays above

CSC(=O)c1c(C(F)F)nc(C(F)(F)F)c(C(=O)SC)c1CC(C)C
active: [1] 20 µM | [8] 30.6 µM | [9] 11.4 µM
not listed: [10]
inactive: all other assays above

OC(c1ccc(Cl)cc1)(c1ccc(Cl)cc1)C(Cl)(Cl)Cl
inactive: [2] | [6]
active: [1] 33.1 µM | [10] 9.87 µM | [3] 32.9 µM | [4] 27.2 µM | [5] 10.3 µM | [7] 11 µM | [8] 10 µM | [9] 8.17 µM

Clc1nc(Cl)nc(Nc2ccccc2Cl)n1
active: [10] 32 µM | [8] 27.8 µM
not listed: [9]
inactive: all other assays above

O=C(O)c1c(Cl)ccc2cc(Cl)cnc12
inactive: all assays above

CCOc1nc(F)cc2nc(S(=O)(=O)Nc3c(Cl)cccc3Cl)nn12
not listed: [10]
inactive: all other assays above

C=C(C)CN(CC)c1c([N+](=O)[O-])cc(C(F)(F)F)cc1[N+](=O)[O-]
active: [10] 20 µM | [8] 19.5 µM
inactive: all other assays above

Source: PubChem BioAssay (EPA / NIEHS)
